Wnt act: activators of Wnt/beta-catenin signaling | Wnt/beta-catenin reporter cell assay, activator, plate reader | activation, % at 9.35 µM | hit rate 1.2% among 300,000; in the data active means activation above about 30%, passing the limit was not always enough; inconclusive means no clear call, values can overlap the other calls;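 further: 0% = neutral control wells and 100% = positive control wells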
GAA850 FXN act: increases GAA850 frataxin promoter reporter activity; HEK293 lucGAA850 FXN promoter luciferase reporter, 24 h; percent of 10 µM SAHA response; activation, % at 6 µM; hit rate 0.56% among 360,000;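 active means activation above the average of all compounds screened plus 3 SD, cutoff fixed separately per campaign, cut at about 7.5% in these data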;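 further: 0% = DMSO wells and 100% = 10 µM SAHA wells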
esBAF inh: blocks esBAF chromatin remodeling in mouse ES cells | reporter increase, % at 12.5 µM | AID 602393 | Bmi1-luciferase knock-in reporter, 24 h; 100% = twice the neutral-well signal | hit rate 2% among 350,000; in the data active means activation above about 40%; inconclusive means no clear call, values can overlap the other calls;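 further: 0% = median of the plate's neutral control wells and 100% = double that signal; a rise in the Bmi1 reporter signal indicates esBAF inhibition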
MITF act: activators of MITF-driven TRPM1 promoter activity in SK-MEL-5 cells; SK-MEL-5 TRPM1-promoter luciferase, 24 h; % of positive control, neutral wells = 0; activation, % at 12.5 µM; hit rate 0.75% among 300,000; AID 588334;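 active means mean activation of at least 80% with every replicate also reaching 80%; inconclusive means mean reaches 80% but some replicate falls short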;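 further: 0% = neutral control wells and 100% = parthenolide positive control wells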
Starred values were filed as active, the others as inactive; u = inconclusive; x = no result shown. Hits are enriched below; roughly 2.8% of the tested compounds scored in any of these assays.

SMILES | Wnt act | GAA850 FXN act | esBAF inh | MITF act
Fc1ccc(-n2nnc(-c3cccnc3)n2)cc1 | 32* | 5 | 62* | 62
O=C(Nc1ccc(N2CCCC2)cc1)c1cc(Cl)ccc1Cl | -5 | 1 | 1 | 2
O=C(Nc1ccccn1)c1ccc(NC(=O)c2ccco2)cc1 | x | 4 | 17 | 86*
O=C(CCN1C(=O)S/C(=C\C=C\c2ccccc2)C1=O)Nc1ccc(O)cc1 | 21 | -1 | 93* | 35
C/C(=N\NC(=O)c1ccccc1O)C1C(=O)c2ccccc2C1=O | x | 2 | 81* | 13
O=C(NCCc1ccccc1)c1nccc2ccccc12 | 29 | 2 | 80* | 81*
Cc1nc(NC(=O)/C=C/c2ccccc2)n[nH]1 | 39* | 7 | 40 | -58
COc1ccc2cc(-c3ccn[nH]3)ccc2c1 | 35* | 4 | -23 | 35
N=c1n(N)c2ccccc2n1CC(=O)c1ccc(Br)cc1 | 2 | 3 | 52* | x
CSc1ccc(-c2nnn(Cc3ccccn3)n2)cc1 | -1 | 4 | 51* | 63
CC(=O)c1ccc(NC(=O)CN2C(=O)/C(=C/C=C/c3ccccc3)SC2=S)cc1 | 1 | 0 | x | 6
Cn1nnc(NC(=O)C(c2ccccc2)c2ccccc2)n1 | 40* | -2 | -2 | -10
O=c1c2ccccc2oc2ccc(-c3ccc4[nH]ccc4c3)cc12 | -3 | 5 | 34 | 113*
CNc1ccc(/C=C2\COc3ccccc3C2=O)cc1[N+](=O)[O-] | x | 0 | 49* | 31
C[C@@H]1CCCCO[C@H](CN(C)Cc2ccccc2)[C@H](C)CN([C@H](C)CO)C(=O)c2cc(NS(=O)(=O)c3ccc(F)cc3)ccc2O1 | x | x | 2 | x
CSCC(=O)N1CCc2ccc(NC(=O)c3ccccc3Cl)cc2C1 | 15 | 1 | 66* | 47
Cc1ccc(C(=O)Nc2nnc(COCCO)s2)cc1 | 0 | 5 | 50* | x
COc1ccc(NC(=O)N(C)C[C@@H]2Oc3ccc(NS(=O)(=O)c4ccc(F)cc4)cc3CC(=O)N([C@@H](C)CO)C[C@@H]2C)cc1 | x | x | 3 | x
CCOCCCn1c(SCc2nc3ccccc3s2)nc2ccccc2c1=O | x | -2 | x | -4
CC(=O)N(C)C[C@@H]1Oc2ncc(C#Cc3ccncc3)cc2C(=O)N([C@H](C)CO)C[C@@H]1C | x | x | -3 | x
CCCC(=O)Nc1ccc2c(c1)OC[C@@H](C)N(CC1CCCC1)C[C@H](C)[C@H](OC)CN(C)C2=O | x | x | -6 | x
Cc1ccc(-c2nc3cc(C)ccc3o2)cc1 | x | -1 | -61 | -42
O=C(NC1CCCC1)C(c1ccncc1)N(C(=O)c1ccco1)c1ccc(Cl)cc1 (centres undefined) | -1 | 2 | 5 | -8
O=C(C[C@@H]1C[C@@H]2c3cc(NC(=O)NC4CCCC4)ccc3O[C@@H]2[C@H](CO)O1)NCc1ccc(Oc2ccccc2)cc1 | x | x | -4 | x
OC(c1ccccc1)c1nc(-c2cccs2)cs1 (centres undefined) | 6 | 2 | 49* | x
SMILES | Wnt act | GAA850 FXN act | esBAF inh | MITF act
COc1cc(C#Cc2c(-c3ccccc3)n(C)c3ccccc23)cc(OC)c1 | -2 | 0 | -13 | 4
COc1ccc(NC(=O)Nc2cccc3c2O[C@H](CN(C)C(=O)Nc2ccc4c(c2)OCO4)[C@H](C)CN([C@H](C)CO)C3=O)cc1 | x | x | 8 | x
CC(C)(C)c1ccc(C(=O)Nc2ccc(F)cc2)s1 | 5 | 4 | x | 91*
O=c1[nH]c2ccccc2nc1-c1ccc(Cl)cc1 | 51* | 3 | x | x
CC(CNC(=O)c1ccccc1Cl)c1ccccc1 (centres undefined) | 7 | 3 | 48* | 66
O=C(CSc1nnc(C2CCCCC2)o1)Nc1ccccc1Cl | 21 | 4 | 62* | 109*
COCCN(C[C@H]1[C@H](c2ccccc2)[C@@H](CO)N1C(=O)C1CCC1)C(C)=O | x | x | -1 | x
C[C@@H]1CN([C@H](C)CO)C(=O)c2cc(NC(=O)c3ccncc3)ccc2O[C@H]1CN(C)S(=O)(=O)c1cccs1 | x | x | 1 | x
Cc1c(C(=O)Nc2nnc(C3CC3)s2)oc2ccccc12 | 45* | 6 | 53* | 65
C(=N\Nc1ncnc2ccccc12)/c1ccccc1 | 0 | 4 | 70* | 65
Cc1ccc(Sc2cc(C)nc(-c3ccccn3)n2)cc1 | 33* | -1 | x | x
COc1ccccc1C#Cc1cnc2c(c1)C(=O)N([C@H](C)CO)C[C@@H](C)[C@H](CN(C)C(=O)CC1CC1)O2 | x | x | 7 | x
COCCCC1CCN(C(=O)c2cc(COc3cc(C)ccc3C)on2)CC1 | 29 | 3 | 104* | u
COc1ccc(C)cc1NC(=O)C1CCCN1S(=O)(=O)c1ccccc1F (centres undefined) | 62* | 0 | 4 | -2
C[C@@H]1CN([C@H](C)CO)C(=O)c2cc(C#CC3CCCC3)cnc2O[C@@H]1CN(C)C(=O)C1CC1 | x | x | 12 | x
O=Cc1c(OCc2ccccc2)ccc2ccccc12 | -8 | 3 | 100* | 64
CC(=O)Oc1cc(O)c2c(=O)c(OC(C)=O)c(-c3ccc(OC(C)=O)c(OC(C)=O)c3)oc2c1 | x | 1 | 43* | 16
COC(=O)CSc1ncnc2scc(-c3ccccc3)c12 | 18 | 5 | -5 | -6
CC(=O)Nc1ccccc1OCc1nnc(-c2ccc(Cl)cc2)o1 | 1 | 2 | 66* | 8
CSc1nc2ccc(NC(=O)c3ccc(=O)n(C)n3)cc2s1 | 13 | 5 | x | 4
COc1ccc(NC(=O)N(C)C[C@@H]2OCc3cn(nn3)CCCC(=O)N([C@@H](C)CO)C[C@@H]2C)cc1 | x | x | -3 | x
COc1ccccc1OCC(=O)Nc1sc2c(c1C(N)=O)CCC2 | -2 | 2 | 77* | 89*
CC(=O)Nc1ccc(-c2cc(N)n(-c3ccccc3)n2)cc1 | 44* | 8 | x | 48
CO[C@H]1CN(C)C(=O)c2cc(NC(C)=O)ccc2OC[C@H](C)N(C(=O)c2cccnc2)C[C@H]1C | x | x | -4 | x
O=C(C[C@@H]1C[C@@H]2c3cc(NC(=O)c4cccnc4)ccc3O[C@@H]2[C@H](CO)O1)NCc1cccc(F)c1 | x | x | -1 | x
SMILES | Wnt act | GAA850 FXN act | esBAF inh | MITF act
COc1ccc(C)cc1NC(=O)c1ccc(NS(=O)(=O)c2cccc3cccnc23)cc1 | 0 | 7 | x | -7
COc1ccc([C@H]2[C@H](C(=O)OC(C)(C)C)N3N=Cc4ccccc4C3C23C(=O)c2ccccc2C3=O)cc1OC (some centres undefined) | 1 | 1 | 2 | 20
CC(=O)c1c(C)[nH]c(C(=O)Nc2nccs2)c1C | 26 | -1 | 35 | 69
COc1cccc2c1OCC(C(=O)Nc1nccs1)=C2 | u | 3 | u | 119*
COc1ccc(NC(=O)c2coc(C)c2)cc1 | 10 | 5 | 74* | x
N#Cc1ccccc1OCC(=O)Nc1ccc2c(c1)OCCO2 | -1 | 2 | 66* | 79
O=C(N[C@@H](Cc1ccccc1)C(=O)NC1CCCCCC1)c1ccco1 | x | 2 | 45* | u
Cc1ccc(S(=O)(=O)N2C[C@@H](O)COC[C@H]3O[C@@H](CC(=O)N[C@H]4CCN(Cc5ccccc5)C4)CC[C@@H]32)cc1 | x | x | -5 | x
C[C@@H]1CN([C@@H](C)CO)C(=O)c2cc(NC(=O)c3ccncc3)ccc2O[C@H]1CN(C)CC1CCCCC1 | x | x | 0 | x
CC1CCN(c2oc(-c3ccccc3Cl)nc2C#N)CC1 | 15 | 1 | 53* | 94*

Assay outcomes as filed in PubChem.
